# Test results from PubChem BioAssay (EPA / NIEHS).
# Results filed as inconclusive are left out. Some structures have more than one record in an assay (separate samples or runs), and their calls can disagree. The source made the active and inactive calls. The calls were made as follows, unless noted: active = hit-call score of the fitted dose curve at least 0.9, where 1 is the maximum; inactive = score below 0.9.
# Tests used:
# [1] = molecular target: human Caspase 5 (CASP5), CASP5 (gene 838) (UniProt P51878); test: NVS_ENZ_hCASP5: NovaScreen (NVS) Enzymatic Assay for human Caspase 5 (CASP5) (AID 2283137; active = hit-call score of the fitted dose curve at least 0.9, where 1 is the maximum)
# In short: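 E. coli-derived enzyme, cell-free, 2 h incubation, fluorescence intensity. 25 uM duplicate single-point; hits → concentration series to 50 uM. DMSO baseline, positive/negative controls on every plate.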
# [2] = CCTE_Shafer_MEA_acute_spike_number: CCTE's Neural Acute Assay for Total Number of Spikes, Shafer Lab (AID 2284008);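 as to AC50: curve fitted for decrease in spike count so AC50 reflects inhibitors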
# In short: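 Primary rat cortical neurons on 16-electrode MEA wells; on DIV 13 or 15, 40-min baseline then 40-min recording with compound (0.03-40 uM) at 37 C. Spikes detected at 8x rms noise; percent change versus baseline, DMSO as negative control.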
# [3] = CCTE_Shafer_MEA_acute_burst_number: CCTE's Neural Acute Assay for Single-Electrode Bursts, Shafer Lab (AID 2284013)
# In short: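 Rat cortical cultures, DIV 13/15; 40 min baseline, then 40 min with compound 0.03-40 uM, 37 C. Spikes: 300-5000 Hz band-pass, threshold 8x rms noise. Readout = % change in single-electrode bursts vs baseline, loss-of-signal fit.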
# [4] = CCTE_Shafer_MEA_acute_network_burst_percentage: CCTE's Neural Acute Assay for Percentage of Network Bursts, Shafer Lab (AID 2284022);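 also: curves fitted for loss so actives lower network burst percentage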
# In short: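 Primary rat cortical neurons on 16-electrode MEA wells, treated on DIV 13 or 15 with compound (0.03-40 uM); 40-min baseline and 40-min post-exposure recordings at 37 C. Value is percent change in spikes within network bursts versus baseline, DMSO negative control.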
# [5] = molecular target: D(1A) dopamine receptor (Homo sapiens) (UniProt P21728); test: NVS_GPCR_hDRD1: NovaScreen (NVS) G Protein-Coupled Receptor Assay for human Dopamine Receptor D1 (DRD1) (AID 2283269; active = hit-call score of the fitted dose curve at least 0.9, where 1 is the maximum)
# In short: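 HEK293-derived receptor preparation; radioligand competitive displacement; 1 h; filtration + scintillation counting. DMSO = negative control/baseline. Primary: 25 uM, duplicate; secondary: concentration–response for actives.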
# [6] = molecular target: sheep Cyclooxygenase-1 (Cox1), PTGS1 (gene 443551) (UniProt P05979); test: NVS_ENZ_oCOX1: NovaScreen (NVS) Enzymatic Assay for sheep Cyclooxygenase-1 (Cox1) (AID 2283239; active = hit-call score of the fitted dose curve at least 0.9, where 1 is the maximum;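 also: actives reduce cyclooxygenase activity so potencies are for inhibitors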)
# In short: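 Cell-free colorimetric assay of enzyme activity in a native extract of ovine seminal vesicles. Absorbance was read 0.66 hour after compound addition. Loss of signal relative to the DMSO negative control was scored, with actives from the 25 uM duplicate primary screen retested in concentration series.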
# [7] = molecular target: Cytochrome P450 2C19 (Homo sapiens) (UniProt P33261); test: NVS_ADME_hCYP2C19: NovaScreen (NVS) CYP450-related Enzyme Activity (ADME) Assay for human CYP2C19 (AID 2283113; active = hit-call score of the fitted dose curve at least 0.9, where 1 is the maximum;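 also: potency for inhibition seen as loss of fluorescent signal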)
# In short: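 Cell-free assay of recombinant human CYP2C19 expressed in insect cells, with a fluorogenic substrate; fluorescence intensity read 1 hour after dosing. Loss of signal relative to acetonitrile negative control indicates inhibition. Primary screen at 10 uM in duplicate, then concentration series.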
# [8] = CEETOX_H295R_11DCORT: CeeTox H295R High-throughput Steroidogenesis Assay for 11-Deoxycortisol (11DCORT) (AID 2283432); settings: actives raise or lower the signal;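 as to AC50: human adrenal H295R cells prestimulated with 10 µM forskolin for 48 h; 11-deoxycortisol secreted into the medium measured by LC-MS/MS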
# In short: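 Adrenal carcinoma line H295R, run per OECD 456 with minor changes, was forskolin-stimulated (10 uM, 48 h) before a 48 h chemical exposure at 0.1% DMSO. Secreted 11-deoxycortisol was quantified by HPLC-MS/MS.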
# [9] = CEETOX_H295R_CORTIC: CeeTox H295R High-throughput Steroidogenesis Assay for Corticosterone (CORTIC) (AID 2283437); settings: actives raise or lower the signal;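 also: corticosterone secreted into medium quantified by mass spectrometry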;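 as to AC50: human H295R adrenal cells prestimulated with forskolin before chemical exposure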
# In short: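 H295R cells were prestimulated 48 h with 10 uM forskolin, then exposed 48 h to test chemical in 0.1% DMSO. Medium corticosterone was MTBE-extracted and quantified by HPLC-MS/MS; bidirectional fit versus DMSO baseline.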
# [10] = CEETOX_H295R_CORTISOL: CeeTox H295R High-throughput Steroidogenesis Assay for Cortisol (AID 2283438); settings: actives raise or lower the signal;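 also: cortisol secreted into medium quantified by LC-MS/MS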
# In short: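 Forskolin 10 uM 48 h prestim → test cmpd in DMSO (0.1% final) 48 h → medium MTBE-extracted → LC-MS/MS cortisol vs 7-pt std curve. Gain/loss of signal fitted vs DMSO. MTT viability in same wells.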
# [11] = CEETOX_H295R_DOC: CeeTox H295R High-throughput Steroidogenesis Assay for DOC (AID 2283439); settings: actives raise or lower the signal
# In short: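 Readout: 11-deoxycorticosterone in culture medium by reverse-phase C18 HPLC with ESI+ tandem MS after MTBE extraction. Cells: H295R, forskolin-primed (10 uM, 48 h), chemical-treated 48 h; DMSO 0.1% final. Activity fitted bidirectionally versus DMSO.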
# [12] = CCTE_Shafer_MEA_dev_firing_rate_mean: CCTE's Neural Network Formation Assay for Mean Firing Rate, Shafer Lab (AID 2284031)
# In short: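 Rat primary cortical neurons were seeded on multielectrode arrays and treated from plating through day 12, with redosing at each feed. Spontaneous spiking was recorded four times; mean firing rate AUC was fitted downward against DMSO.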
# [13] = CCTE_Shafer_MEA_dev_per_burst_spike_percent: CCTE's Neural Network Formation Assay for Percent of Spikes in a Burst, Shafer Lab (AID 2284032)
# In short: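 Rat primary cortical neurons on 16-electrode MEA wells, dosed from plating day 0 for 12 days with renewal on DIV 5 and 9; spikes-in-bursts percentage averaged over bursting electrodes, collapsed as AUC across days 5, 7, 9, 12; loss direction versus DMSO.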
# [14] = CCTE_Shafer_MEA_dev_active_electrodes_number: CCTE's Neural Network Formation Assay for Number of Active Electrodes, Shafer Lab (AID 2284040; active = hit-call score of the fitted dose curve at least 0.9, where 1 is the maximum)
# In short: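 Primary rat cortical neurons on 16-electrode MEA wells, exposed from day 0 through day 12 with compound renewed at DIV 5 and 9 feeds. Active electrodes (mean firing ≥5 spikes/min) counted at DIV 5, 7, 9, 12; trapezoidal AUC across days, loss-of-signal versus DMSO.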
# [15] = CCTE_Shafer_MEA_dev_burst_rate: CCTE's Neural Network Formation Assay for Burst Rate, Shafer Lab (AID 2284042)
# In short: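 Cells plated, treated day 0; recorded DIV 5, 7, 9, 12; fed and re-treated DIV 5, 9. Endpoint: bursts per recording time, active-electrode well mean, trapezoidal AUC, fitted in decreasing direction against DMSO baseline.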
# [16] = CCTE_Shafer_MEA_dev_per_burst_interspike_interval: CCTE's Neural Network Formation Assay for Burst Interspike Interval, Shafer Lab (AID 2284044);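 also: mean spike spacing inside bursts as AUC over recordings on days 5 7 9 12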
# In short: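 Rat cortical primary cultures, 16 electrodes/well; compound from plating, renewed with full media change DIV 5 and 9. Spikes via adaptive detector; per-burst ISI well-mean over active bursting electrodes; AUC of DIV 5/7/9/12 recordings; loss-direction fit vs DMSO.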
# [17] = CCTE_Shafer_MEA_dev_interburst_interval_mean: CCTE's Neural Network Formation Assay for Mean Interburst Interval, Shafer Lab (AID 2284046);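 also: well-mean interburst interval of bursting electrodes as AUC over four recording days; curve fitted for decrease in interburst interval relative to DMSO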
# In short: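 Developing rat cortical networks on 48-well MEAs receive compound from the day of plating. Burst intervals from each active electrode are averaged per well, and AUC over the recording days is fitted in the negative direction against DMSO.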
# [18] = CCTE_Shafer_MEA_dev_network_spike_number: CCTE's Neural Network Formation Assay for Number of Network Spikes, Shafer Lab (AID 2284048);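 also: synchronized bursts across electrodes counted on days 5 7 9 12 and integrated as AUC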
# In short: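 Primary rat cortical neurons were seeded at 1.5 x 10^5 cells/well on PEI-coated 16-electrode MEA wells with laminin, exposed from plating day 0, compound renewed at DIV 5 and 9. Network spikes were recorded on days 5, 7, 9, 12 and summarized as trapezoidal AUC versus DMSO.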
# AR (gene 367) = AR (gene 367) (UniProt P10275); test: ACEA_AR_antagonist_80hr: ACEA Biosciences xCELLigence Real-Time Cell Analysis on Androgen Receptor Antagonism for Proliferation (AID 2283787; active = hit-call score of the fitted dose curve at least 0.9, where 1 is the maximum;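 also: 22Rv1 human prostate cancer cells with growth followed by electrical impedance; hits lower the impedance growth signal relative to DMSO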)
# In short: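 Impedance readout (RT-CES), 80 h post-dose; loss-of-signal vs DMSO baseline. 22Rv1 cells in assay medium. Compounds: 8-pt 1:4 series, max 100 uM final, up to 0.5% DMSO; n = 2.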
# [19] = molecular target: Peroxisome proliferator-activated receptor gamma (Homo sapiens) (UniProt P37231); test: NVS_NR_hPPARg: NovaScreen (NVS) Nuclear Receptor Binding Assay for human Peroxisome Proliferator-activated Receptor gamma (PPARg) (AID 2283370; active = hit-call score of the fitted dose curve at least 0.9, where 1 is the maximum)
# In short: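 Cell-free binding to extracted PPARg protein, read by fluorescence polarization 2 h after dosing; loss of signal relative to DMSO baseline marks displacement. Primary screen in duplicate at 25 uM, actives retested in concentration series.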
# Peroxisome proliferator-activated receptor gamma (Homo sapiens), sequence (P37231 whole entry, looked up): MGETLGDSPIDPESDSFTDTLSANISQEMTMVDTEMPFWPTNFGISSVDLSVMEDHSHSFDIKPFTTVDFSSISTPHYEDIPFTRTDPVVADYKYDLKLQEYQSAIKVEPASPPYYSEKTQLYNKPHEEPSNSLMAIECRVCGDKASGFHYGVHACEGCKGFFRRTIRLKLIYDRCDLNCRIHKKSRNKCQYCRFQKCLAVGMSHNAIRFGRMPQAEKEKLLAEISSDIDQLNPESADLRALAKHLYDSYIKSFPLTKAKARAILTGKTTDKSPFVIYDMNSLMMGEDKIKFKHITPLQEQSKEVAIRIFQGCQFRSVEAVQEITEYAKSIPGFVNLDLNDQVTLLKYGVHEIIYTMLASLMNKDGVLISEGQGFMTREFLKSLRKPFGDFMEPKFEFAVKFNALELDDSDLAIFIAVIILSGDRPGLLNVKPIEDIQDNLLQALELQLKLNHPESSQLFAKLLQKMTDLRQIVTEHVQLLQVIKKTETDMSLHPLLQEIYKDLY
# AR (gene 367), sequence (P10275 whole entry, looked up): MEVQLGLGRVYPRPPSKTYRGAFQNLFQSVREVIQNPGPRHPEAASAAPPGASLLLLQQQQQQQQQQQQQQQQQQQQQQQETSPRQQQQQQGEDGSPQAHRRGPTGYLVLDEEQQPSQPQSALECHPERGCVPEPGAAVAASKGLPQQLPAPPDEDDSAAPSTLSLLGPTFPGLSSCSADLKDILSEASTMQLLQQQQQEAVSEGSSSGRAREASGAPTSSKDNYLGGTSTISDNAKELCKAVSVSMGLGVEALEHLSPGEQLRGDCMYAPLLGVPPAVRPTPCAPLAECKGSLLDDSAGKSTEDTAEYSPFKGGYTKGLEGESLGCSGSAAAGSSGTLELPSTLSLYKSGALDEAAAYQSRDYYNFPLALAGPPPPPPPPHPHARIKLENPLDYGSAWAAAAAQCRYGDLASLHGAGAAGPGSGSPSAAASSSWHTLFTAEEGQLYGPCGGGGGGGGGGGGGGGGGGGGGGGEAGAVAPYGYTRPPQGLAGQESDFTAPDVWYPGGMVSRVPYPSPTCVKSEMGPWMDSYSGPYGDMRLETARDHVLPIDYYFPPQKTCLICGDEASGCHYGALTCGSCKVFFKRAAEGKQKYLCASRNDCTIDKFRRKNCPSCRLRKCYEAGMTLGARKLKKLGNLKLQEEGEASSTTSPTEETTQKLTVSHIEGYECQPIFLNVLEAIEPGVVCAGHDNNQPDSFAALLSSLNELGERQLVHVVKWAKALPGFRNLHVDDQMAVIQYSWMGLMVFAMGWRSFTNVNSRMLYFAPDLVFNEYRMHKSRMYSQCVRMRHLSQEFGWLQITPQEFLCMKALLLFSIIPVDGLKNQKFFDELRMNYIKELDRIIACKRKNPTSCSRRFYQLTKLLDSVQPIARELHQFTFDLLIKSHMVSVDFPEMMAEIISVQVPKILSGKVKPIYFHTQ
# D(1A) dopamine receptor (Homo sapiens), sequence (P21728 whole entry, looked up): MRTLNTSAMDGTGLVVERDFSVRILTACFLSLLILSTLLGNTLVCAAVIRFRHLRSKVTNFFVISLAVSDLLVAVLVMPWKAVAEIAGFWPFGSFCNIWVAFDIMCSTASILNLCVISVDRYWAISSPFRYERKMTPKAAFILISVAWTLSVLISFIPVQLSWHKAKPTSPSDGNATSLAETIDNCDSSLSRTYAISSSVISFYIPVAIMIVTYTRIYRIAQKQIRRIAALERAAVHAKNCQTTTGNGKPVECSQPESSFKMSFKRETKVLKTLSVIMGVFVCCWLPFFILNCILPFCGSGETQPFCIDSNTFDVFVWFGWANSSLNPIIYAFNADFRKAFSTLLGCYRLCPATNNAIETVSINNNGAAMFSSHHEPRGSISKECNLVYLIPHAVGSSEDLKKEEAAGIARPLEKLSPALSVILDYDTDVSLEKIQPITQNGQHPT
# human Caspase 5 (CASP5), CASP5 (gene 838), sequence (P51878 whole entry, looked up): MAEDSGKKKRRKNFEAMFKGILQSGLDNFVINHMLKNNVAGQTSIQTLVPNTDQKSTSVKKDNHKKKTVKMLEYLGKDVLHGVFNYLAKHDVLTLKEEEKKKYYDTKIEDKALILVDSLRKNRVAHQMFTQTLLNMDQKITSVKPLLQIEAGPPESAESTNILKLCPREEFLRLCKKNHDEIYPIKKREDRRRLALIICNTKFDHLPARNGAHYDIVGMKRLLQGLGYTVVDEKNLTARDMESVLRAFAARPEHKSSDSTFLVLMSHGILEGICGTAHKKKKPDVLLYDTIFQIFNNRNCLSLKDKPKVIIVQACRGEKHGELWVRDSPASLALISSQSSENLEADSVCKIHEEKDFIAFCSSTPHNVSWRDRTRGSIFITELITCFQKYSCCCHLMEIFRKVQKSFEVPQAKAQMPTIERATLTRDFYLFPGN
# sheep Cyclooxygenase-1 (Cox1), PTGS1 (gene 443551), sequence (P05979 whole entry, looked up): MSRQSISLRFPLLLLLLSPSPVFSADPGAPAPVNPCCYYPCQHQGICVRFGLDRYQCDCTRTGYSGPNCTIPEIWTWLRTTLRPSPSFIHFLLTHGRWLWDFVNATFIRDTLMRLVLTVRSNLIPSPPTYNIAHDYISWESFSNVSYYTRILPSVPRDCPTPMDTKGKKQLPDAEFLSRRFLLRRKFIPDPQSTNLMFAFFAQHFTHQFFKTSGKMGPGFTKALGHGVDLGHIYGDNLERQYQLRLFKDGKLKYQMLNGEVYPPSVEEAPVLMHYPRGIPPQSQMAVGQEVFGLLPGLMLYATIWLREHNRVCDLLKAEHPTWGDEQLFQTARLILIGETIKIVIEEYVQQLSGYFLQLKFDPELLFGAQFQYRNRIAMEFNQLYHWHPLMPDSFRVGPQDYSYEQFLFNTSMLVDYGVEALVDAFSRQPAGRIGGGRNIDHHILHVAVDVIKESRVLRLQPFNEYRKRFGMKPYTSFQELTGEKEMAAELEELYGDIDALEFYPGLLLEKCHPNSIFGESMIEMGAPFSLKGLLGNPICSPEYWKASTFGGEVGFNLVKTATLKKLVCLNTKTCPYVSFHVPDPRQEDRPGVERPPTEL
smiles,measurement,setting,value
O=c1c2ccccc2c(=O)c2c1cc(Cl)c1[nH]c3c([nH]c12)c(Cl)cc1c(=O)c2ccccc2c(=O)c13,AC50,[1],0.296 µM (active)
same,outcome,[2],inactive
same,outcome,[3],inactive
same,outcome,[4],inactive
CC(C)C(=O)Cl,outcome,[5],inactive
O=P1(NCCCl)OCCCN1CCCl (stereo unspecified),outcome,[6],inactive
COC(C)(C)CCC[C@H](C)C/C=C/C(C)=C/C(=O)OC(C)C,AC50,[7],0.992 µM (active)
Cc1ccc(OP(=O)(Oc2ccc(C)cc2)Oc2ccc(C)cc2)cc1 (tested in a mixture with another compound),outcome,[8],inactive
same,outcome,[9],inactive
same,outcome,[10],inactive
same,outcome,[11],inactive
same,AC50,[2],4.2 µM (active)
same,AC50,[3],3.7 µM (active)
same,AC50,[4],7.23 µM (active)
same,outcome,[12],inactive
same,outcome,[13],inactive
same,outcome,[14],inactive
same,outcome,[15],inactive
same,outcome,[16],inactive
same,outcome,[17],inactive
same,outcome,[18],inactive
CC1CCCC1.[C-]#[O+].[C-]#[O+].[C-]#[O+].[Mn],outcome,[12],inactive
same,outcome,[13],inactive
same,outcome,[14],inactive
same,outcome,[15],inactive
same,outcome,[16],inactive
same,outcome,[17],inactive
same,outcome,[18],inactive
CN(C)N,outcome,AR (gene 367),inactive
N#Cc1cccc(C#N)c1,AC50,[6],29.2 µM (active)
CCOC(=O)NC(=S)Nc1ccccc1NC(=S)NC(=O)OCC,AC50,[7],2.84 µM (active)
c1ccc2c(c1)CCCC2,outcome,AR (gene 367),inactive
CNC(=O)Oc1cc(C)c(SC)c(C)c1,outcome,[5],inactive
same,AC50,[8],39.5 µM (active)
same,AC50,[9],21.2 µM (active)
same,outcome,[10],inactive
same,outcome,[11],inactive
O=[N+]([O-])O,AC50,[2],0.0886 µM (active)
same,outcome,[2],inactive
same,AC50,[3],0.189 µM (active)
same,outcome,[3],inactive
same,AC50,[4],0.0386 µM (active)
same,outcome,[4],inactive
CC(C)CCCCCCCOP(=O)(Oc1ccccc1)Oc1ccccc1,outcome,[12],inactive
same,outcome,[13],inactive
same,outcome,[14],inactive
same,outcome,[15],inactive
same,outcome,[16],inactive
same,outcome,[17],inactive
same,outcome,[18],inactive
CC(C)[C@@H](C(=O)O[C@@H](C#N)c1cccc(Oc2ccccc2)c1)c1ccc(Cl)cc1,outcome,[19],inactive
O=CNC(N1CCN(C(NC=O)C(Cl)(Cl)Cl)CC1)C(Cl)(Cl)Cl (stereo unspecified),AC50,[7],5.96 µM (active)
same,AC50,[8],50 µM (active)
same,outcome,[9],inactive
same,outcome,[10],inactive
same,outcome,[11],inactive
same,outcome,AR (gene 367),inactive
COc1cc(OC)nc(Oc2cccc(Oc3nc(OC)cc(OC)n3)c2C(=O)O)n1,outcome,[19],inactive
same,outcome,AR (gene 367),inactive
CC(=O)C=Cc1ccccc1,outcome,[19],inactive
CNC(=N[N+](=O)[O-])NCC1CCOC1 (stereo unspecified),outcome,[12],inactive
same,outcome,[13],inactive
same,outcome,[14],inactive
same,outcome,[15],inactive
same,outcome,[16],inactive
same,outcome,[17],inactive
same,outcome,[18],inactive
CC(Cc1ccc(C(C)(C)C)cc1)CN1C[C@@H](C)O[C@@H](C)C1 (stereo partly specified),AC50,[7],6.83 µM (active)
same,AC50,[8],13.8 µM (active)
same,outcome,[9],inactive
same,AC50,[10],39.5 µM (active)
same,AC50,[11],9.92 µM (active)
CC(C)(C)C(O)C(Oc1ccc(-c2ccccc2)cc1)n1cncn1 (stereo unspecified),AC50,[8],0.0464 µM (active)
same,outcome,[9],inactive
same,outcome,[10],inactive
same,outcome,[11],inactive
Nc1ccc(-c2ccc(N)c(N)c2)cc1N,AC50,[1],5.41 µM (active)
O=C1C(Cl)=C(Cl)C(=O)C(Cl)=C1Cl,AC50,[1],0.148 µM (active)
same,AC50,[5],4.01 µM (active)
CCc1cccc(C)c1N(C(=O)CCl)[C@@H](C)COC,outcome,[19],inactive
CC(C)(C)C(=O)CCl,outcome,[6],inactive
O=C1C=CC(=O)C=C1,AC50,[1],28.9 µM (active)
same,AC50,[5],12.8 µM (active)
S=c1[nH]c2ccccc2[nH]1,AC50,[6],0.984 µM (active)
O=C(NCNC(=O)NC1C(=O)NC(=O)N1CO)NC1C(=O)NC(=O)N1CO (stereo unspecified),outcome,AR (gene 367),inactive
O=C(O)CCl,outcome,[19],inactive
